# Hits are enriched below; roughly 7.9% of the tested compounds scored in any of these assays.
# HCV inhibitor: qHTS Assay for Inhibitors of Hepatitis C Virus (HCV). Huh7.5.1 HCVcc-Cre infection, luciferase reporter, 44 h. Potency, µM (top dose mostly 41.8 µM), inactives show at the top dose activity change, negative = inhibition, most hits filed as inhibitors. hit rate 3.4% among 340,000; active = well fitted inhibition curve with a large enough effect; inconclusive = small, poorly fitted or top-dose-only effect, or another doubt; inactive = no such curve, though single readings can be large or run the other way; also: potency is read from the fitted curve at half-maximal effect
#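 Seed cells (1,000/well) for 4 h; treat with compound and infect with HCVcc-Cre, moi about 0.5. Incubate 44 h, then detect luciferase activity.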
# LASV entry inh: qHTS for Inhibitors of binding or entry into cells for Lassa Virus; Lassa virus pseudotype entry inhibition, cell reporter; hit rate 1.2% among 300,000; Potency, µM (top dose mostly 37.9 µM), without a hit: at the top dose activity change, negative = inhibition, hits mostly inhibitors; calls by dose curve; tested in HEK293 cells; also: potency is read from the fitted curve at half-maximal effect; nearly all actives have a fitted effect of over 50% in size
# MARV entry inh: qHTS for inhibitors of binding or entry into cells for Marburg Virus | Marburg virus pseudotyped entry inhibition, cell reporter | Potency, µM (doses to about 37.8 µM), without a hit: at the highest dose activity change, negative = inhibition, usual class: inhibitors | hit rate 1.8% among 300,000; calls by dose curve; tested in HEK293 cells; also: potency is read from the fitted curve at half-maximal effect
# HCMV inh: qHTS Assay for inhibitors of the human cytomegalovirus (HCMV); HFF cells, HCMV-luciferase reporter, 72 h; active compounds read low; activity change, negative = inhibition, % at 57.5 µM; hit rate 4.5% among 410,000; AID 1259415, 2018; in the data active = activity change below about -60%; inconclusive = no clear call, values can overlap the other calls; inactive = above about -39%
#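 Inhibition of viral replication was scored as loss of reporter luminescence in HFFs infected with HCMV-luciferase (MOI 1 PFU/cell) for 72 h; compounds tested at 2 doses, normalized to buffer and Salinomycin controls.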
# FMDV inh: High Throughput Screening for Foot and Mouth Disease Virus Antivirals. FMDV antiviral cell-based qHTS. Potency, µM (highest dose often 57.9 µM), for inactives: at the highest dose activity change, negative = inhibition, actives largely listed as inhibitors. hit rate 1.2% among 410,000. AID 1159524, 2015; calls by dose curve; tested in HEK293T cells; also: read-out not given here; potency is read from the fitted curve at half-maximal effect; nearly all actives have a fitted effect of over 45% in size
# * marks the source's active call; other numbers are inactive results; ? = inconclusive; nt = no result given; [ ] = remark or other dose. % is scaled to controls: 0 for no effect and ±100 for the full control effect.
SMILES,HCV inhibitor,LASV entry inh,MARV entry inh,HCMV inh,FMDV inh
O=C(CSc1ccc(F)cc1)N1CCOCC1,5.5%,nt,nt,-88.2*,-9.7%
CC1CCCCN1C(=O)C1COc2ccccc2O1 (stereo not given),8.6%,-12.2%,14.3%[46.1 µM],-15.5,-1.3%
COc1ccc(C2CC(=O)Oc3cc(C)c(Cl)c(C)c32)cc1 (stereo not given),?,nt,nt,0.5,0.0%
CC(C)NC(=O)C(c1ccc(F)cc1)N(C(=O)CCC(=O)Nc1ccccn1)c1cccc(F)c1 (stereo not given),10.8%,?,?,15.3,-2.6%
CCCCCCCCN1CC(Cc2cc3ccccc3c3ccccc23)N(c2ccccc2)c2ccccc2C1=O (stereo not given),nt,nt,nt,1.9,-22.4%
CCC(=O)Nc1nnc(S(=O)(=O)N(CC)c2cc(C)cc(C)c2)s1,?,0.1%,?,-24.5,3.9%
Cc1nc2cc(NC(=O)c3ccc(Br)s3)ccc2s1,11.2µM*,nt,nt,?,-35.1%
CCOc1ccc2c(c1)C(C)=CC(C)(C)N2S(=O)(=O)c1ccc(NC(C)=O)cc1,?,nt,nt,?,10.5%
Cc1cn2c(=O)cc(COC(=O)c3ccc(NC(=O)c4ccc(F)cc4)cc3)nc2s1,nt,-1.9%[46.1 µM],nt,?,-7.3%
CCCCCC(=O)Nc1cccc(C2=NOC3(C2)C[C@H](C(N)=O)N(C(=O)CC)C3)c1 (stereo not given in full),-4.3%,nt,nt,nt,0.0%
C[C@H](CO)N1C[C@H](C)[C@@H](CN(C)S(=O)(=O)c2ccccc2F)Oc2ncc(Br)cc2C1=O,nt,nt,nt,-9.2,-20.5%
c1ccc(COc2ncnc3c2ncn3CCCN2CCN(Cc3cccc4ccccc34)CC2)cc1,nt,nt,nt,-39.8,28.2µM*
CC1=C(C(=O)N(C)C)CC(CC(=O)NC2CC2)C(=O)N1Cc1ccccc1 (stereo not given),nt,nt,nt,-17.6,-24.7%
COc1ccc(NC(=O)c2c(C)noc2C(C)C)cc1S(=O)(=O)N1CCCCC1,-5.3%,-23.9%,-5.7%,-14.5,-12.5%
c1ccc(CN2CCN(c3nc(NCc4ccco4)c4ccccc4n3)CC2)cc1,?,12.6µM*,?,-33.6,31.6µM*
C[C@@H](NC(=O)[C@@H]1[C@@H](CO)[C@@H]2Cn3c(cccc3=O)[C@@H]2N1C(=O)C1CC1)c1ccccc1,nt,nt,nt,0.5,nt
Cc1ccc(C)c(N2CCN(C(=O)C3CCN(S(=O)(=O)c4cccc5nsnc45)CC3)CC2)c1,?,?,?,-39.7,22.4µM*
CCOC(=O)C1CCCN(C(=O)c2cc(Nc3ccc(OC)c(OC)c3)nc3ccccc23)C1 (stereo not given),?,-15.2%,11.2µM*,43.7,?
COc1cc(SC)ccc1C(=O)Nc1cccc(S(=O)(=O)NC2=NCCCCC2)c1,-28.1%,-27.4%[46.1 µM],-24.1%,-28.8,?
CSc1cccc(NC(=O)/C=C/c2ccccc2)c1,?,?,?,14.9,36.6%
Cc1cc(N2CCN(C/C=C/c3ccccc3)CC2)n2ncnc2n1,?,?,?,-91.3*,nt
O=C(CCCSc1nc2ccccc2[nH]1)N1CCN(c2ccc([N+](=O)[O-])cc2)CC1,1.2%,-0.6%,1.7%,-26.6,17.8µM*
O=C(CCCOc1ccccc1)Nc1ccc(Cl)cn1,?,-1.6%,-24.3%[46.1 µM],-65.1*,27.9%
CCN(CC)C(=O)c1cccc(-c2csc(C(O)c3ccc(F)c(OC)c3)n2)c1 (stereo not given),nt,nt,nt,-62.1*,?
COc1cc(/C=C(/NC(=O)c2ccccc2)C(=O)Nc2ccc(O)cc2)c([N+](=O)[O-])cc1OC,0.0%,?,-13.6%,-73.2*,0.0%
SMILES,HCV inhibitor,LASV entry inh,MARV entry inh,HCMV inh,FMDV inh
CCCc1cc(C(=O)Nc2ccc(C(=O)c3ccc(F)cc3)cc2)n(C)n1,10µM*,nt,nt,nt,?
O=C(N/N=C/c1ccccc1[N+](=O)[O-])c1ccc(COc2ccccc2-c2ccccc2)cc1,?,-6.9%,?,17.1,-14.5%
Cc1nnc(N2CCCCC2)c2ccccc12,-6.0%,9.0%,-7.3%,-5.7,-21.6%
O=C(NCC1CCCO1)C1CCN(C2CCN(C(=O)CC3CCCC3)CC2)CC1 (stereo not given),1.1%,12.3%,-11.9%[46.1 µM],-32.7,-13.3%
CC1(c2ccc([N+](=O)[O-])cc2)CC(C)(C)N(C(=O)c2ccccc2)c2ccccc21 (stereo not given),10.5%,1.4%,1.8%,nt,nt
CC(C)CC(=O)/C(=C/c1ccc(N(C)C)cc1)n1cncn1,-0.6%,-4.3%[46.1 µM],-1.3%[46.1 µM],-60.3*,-1.0%
COc1cccc(CNC(=O)CN2c3cccc4cccc(c34)S2(=O)=O)c1,-26.4%,3.0%,?,-88.3*,0.3%
O=C(N/N=C\C=C\c1ccc([N+](=O)[O-])o1)c1cccs1,?,?,?,-64.8*,1.7%
CCC(=O)Nc1nc(NCc2ccccc2OC)n(-c2ccccc2)n1,7.4%,nt,nt,8.3,7.2%
Cc1ccc(NC(=O)c2oc3ccc(S(=O)(=O)N4CCCCCC4)cc3c2C)c(C)c1,nt,-1.7%[46.1 µM],nt,13.2,-24.7%
CCC[C@]12CCN3C(=O)N[C@@H](c4ccccc4)[C@](C(=O)OCC)(C1)[C@H]32,nt,nt,8.8%[14.2 µM],nt,nt
Cc1ccc(SCC(=O)NCC2CCCO2)cc1 (stereo not given),17.2%,nt,nt,-93.4*,16.3%
O=C(c1cc2nc(-c3ccccc3)cc(C(F)(F)F)n2n1)N1CCOCC1,?,?,0.3%,5.3,8.1%
COc1cc(C)nc(-c2csc(C)n2)n1,4.1%,nt,nt,-86.5*,-1.2%
COc1cc(-c2c(-c3cc(OC)c(OC)c(OC)c3)noc2C)ccc1F,?,nt,nt,-94.3*,-22.8%
Cc1ccc(C)c(N=Nc2nc3ccccc3n2C)c1,14.1µM*,?,?,?,nt
COc1cc(CNCC(C)C)cc(Br)c1OCC(=O)Nc1ccccc1,?,-13.0%,?,19.2,-17.4%
Cc1ccc(C(=O)Nc2nc(C)c(C(=O)Nc3ccc4c(c3)CCC4)s2)cc1,?,?,1.12µM*,?,32.1%
COc1ccc(CC(=O)OCC(=O)N2N=C(c3ccccc3)CC2c2ccc(OC)cc2)cc1 (stereo not given),-21.4%,-8.2%,?,-8.9,3.6%
CCn1nc(C)c(NC(=O)CCCSc2nc(-c3ccco3)cc(C(F)(F)F)n2)c1C,2µM*,?,?,-32.7,?
COc1ccc(-c2c(C)nn3c(-c4ccccc4)cc(-c4ccccc4)nc23)cc1,nt,17.5%[46.1 µM],1.0%[46.1 µM],-8.1,-18.4%
CC1=C(C(=O)OC2CCCC2)C(c2cccc(Cl)c2Cl)CC(=O)N1 (stereo not given),nt,14.7%[46.1 µM],-47.0%[46.1 µM],-74.6*,?
OCCN1CCN(Cc2cccc(Oc3ccc(Cl)cc3)c2)CC1,11.2µM*,-19.9%,?,-26.9,-1.4%
Cn1c(NCc2c(O)ccc3ccccc23)nc2ccccc21,?,10.7%,20.6µM*,47.0,?
CC1CCC2=C1C[C@H](C(C)(C)O)CC[C@@H]2C (stereo not given in full),nt,nt,nt,nt,-6.7%
O=C(Nc1ccc(OC(F)(F)F)cc1)Nc1cccc([N+](=O)[O-])c1,?,?,?,-103.6*,-3.7%
O=C(N/N=C/c1ccc[nH]1)c1cccnc1,4.3%,14.0%,7.3%,10.7,-1.8%
CCOC(=O)C1CCCN(C(=O)c2ccc3oc(Cc4ccccc4)nc3c2)C1 (stereo not given),-9.4%,nt,nt,79.3,40.5%
O=C1C=C(c2ccc(F)nc2)C[C@@H](c2ccc3c(c2)OCO3)C1,-8.9%,nt,nt,-2.7,-18.4%
O=C(Nc1cccc(C(F)(F)F)c1)c1ccc2sc([C@H]3C[C@H](O)[C@@H](CO)O3)nc2c1,nt,nt,nt,-91.3*,20µM*

# From PubChem
